According to PubChem BioAssay (NCI):
About 83,000 compounds went through this panel and 20% of them were active in at least one assay; those are over-represented in the sample as a whole.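 Each cell line was grown in a 96-well plate and treated with one concentration of compound for 48 hours. Values below 10 were considered active.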 Calls of active or inactive are those of the source.

Tests used:
Experiment in all cases: NCI-60 one-dose screen, 48 h (100 = growth as untreated, 0 = no growth, -100 = all killed)
SK-MEL-2 melanoma = settings: 10 µM unless noted
SN12C renal = settings: 10 µM unless noted
UO-31 renal = settings: 10 µM unless noted
TK-10 renal = settings: 10 µM unless noted
ACHN renal = settings: 10 µM unless noted
CAKI-1 renal = settings: 10 µM unless noted
A498 renal = settings: 10 µM unless noted
CCRF-CEM leukemia = settings: 10 µM unless noted
MOLT-4 leukemia = settings: 10 µM unless noted
SR leukemia = settings: 10 µM unless noted
RPMI-8226 leukemia = settings: 10 µM unless noted
OVCAR-8 ovarian = settings: 10 µM unless noted
OVCAR-5 ovarian = settings: 10 µM unless noted
OVCAR-4 ovarian = settings: 10 µM
IGROV1 ovarian = settings: 10 µM unless noted
OVCAR-3 ovarian = settings: 10 µM unless noted
HS 578T breast = settings: 10 µM unless noted
NCI/ADR-RES ovarian = settings: 10 µM unless noted
SK-OV-3 ovarian = settings: 10 µM unless noted
EKVX NSCLC = settings: 10 µM unless noted

Measured: growth

Cn1cc(-c2noc(C(=O)c3cn(C)c4ncccc34)n2)c2ccccc21
inactive: SK-MEL-2 melanoma 107% | SN12C renal 95% | UO-31 renal 75.9% | TK-10 renal 26.5% | ACHN renal 98.6% | CAKI-1 renal 86.2% | A498 renal 69.9% | CCRF-CEM leukemia 98.1% | MOLT-4 leukemia 95.6% | SR leukemia 74.9% | RPMI-8226 leukemia 94.5% | OVCAR-8 ovarian 102% | OVCAR-5 ovarian 96.1% | OVCAR-4 ovarian 57.7% | IGROV1 ovarian 80.7% | OVCAR-3 ovarian 103% | HS 578T breast 88.5% | NCI/ADR-RES ovarian 92.3%

CC(C)CCNCC(C)(C)O
inactive: SK-MEL-2 melanoma 107% | SN12C renal 110% | UO-31 renal 92.3% | TK-10 renal 104% | ACHN renal 107% | CAKI-1 renal 99.1% | A498 renal 105% | CCRF-CEM leukemia 116% | MOLT-4 leukemia 110% | SR leukemia 97.9% | RPMI-8226 leukemia 120% | OVCAR-8 ovarian 99.4% | OVCAR-5 ovarian 101% | SK-OV-3 ovarian 110% | IGROV1 ovarian 118% | OVCAR-3 ovarian 119% | HS 578T breast 118% | NCI/ADR-RES ovarian 118%

O=C1COCCN1c1ccc(NCc2cn(Cc3ccccc3)c3ccccc23)cc1
active: CAKI-1 renal -9.69% | A498 renal -88.4% | OVCAR-5 ovarian -23.8%
inactive: SK-MEL-2 melanoma 97.6% | SN12C renal 96.2% | UO-31 renal 63% | TK-10 renal 12.3% | ACHN renal 101% | CCRF-CEM leukemia 96.4% | MOLT-4 leukemia 102% | SR leukemia 58.3% | RPMI-8226 leukemia 86.8% | OVCAR-8 ovarian 93.7% | OVCAR-4 ovarian 62.6% | SK-OV-3 ovarian 34.3% | IGROV1 ovarian 15.5% | OVCAR-3 ovarian 80.9% | HS 578T breast 89.4% | NCI/ADR-RES ovarian 101%

O=C1CC(C(F)(F)F)Cc2nc3ccc(Br)cc3cc21 (stereo not drawn)
inactive: SK-MEL-2 melanoma 107% | SN12C renal 85.8% | UO-31 renal 59.7% | TK-10 renal 145% | ACHN renal 91.5% | CAKI-1 renal 75.5% | A498 renal 49.7% | CCRF-CEM leukemia 98.1% | MOLT-4 leukemia 77.8% | SR leukemia 75.2% | RPMI-8226 leukemia 77.5% | OVCAR-8 ovarian 95.7% | OVCAR-5 ovarian 87.2% | OVCAR-4 ovarian 74.6% | SK-OV-3 ovarian 85.7% | IGROV1 ovarian 73.4% | OVCAR-3 ovarian 94.2% | NCI/ADR-RES ovarian 95.1%

CS(=O)(=O)c1cccnn1
inactive: EKVX NSCLC 76.9% | SN12C renal 89.1% | UO-31 renal 79.9% | TK-10 renal 109% | ACHN renal 97.7% | CAKI-1 renal 73.6% | A498 renal 66.7% | CCRF-CEM leukemia 84.9% | MOLT-4 leukemia 132% | SR leukemia 167% | RPMI-8226 leukemia 97% | OVCAR-8 ovarian 106% | OVCAR-5 ovarian 81.1% | OVCAR-4 ovarian 80.9% | SK-OV-3 ovarian 116% | IGROV1 ovarian 78% | OVCAR-3 ovarian 103% | HS 578T breast 89.2% | NCI/ADR-RES ovarian 96%

O=C1/C(=C\c2cn(CC(O)CN3CCCCC3)c3ccccc23)c2ccccc2N1c1c(Cl)cccc1Cl (stereo not drawn)
active: SK-MEL-2 melanoma -83.4% | SN12C renal -68.2% | UO-31 renal -79.8% | TK-10 renal -75.9% | ACHN renal -90.5% | CAKI-1 renal -80.3% | A498 renal -96.3% | CCRF-CEM leukemia -4.36% | MOLT-4 leukemia -30% | SR leukemia -13% | RPMI-8226 leukemia -25.7% | OVCAR-8 ovarian -86.8% | OVCAR-5 ovarian -92.7% | OVCAR-4 ovarian -68.6% | SK-OV-3 ovarian -99.7% | IGROV1 ovarian -70.2% | OVCAR-3 ovarian -99.6% | HS 578T breast -55.3% | NCI/ADR-RES ovarian -56%

Oc1ccc(N=Nc2nccs2)c(O)c1
active: SR leukemia 8.21% | OVCAR-3 ovarian -1.86%
inactive: SK-MEL-2 melanoma 97.7% | UO-31 renal 39.2% | TK-10 renal 60.3% | ACHN renal 30.3% | CAKI-1 renal 25.9% | A498 renal 225% | CCRF-CEM leukemia 19.5% | MOLT-4 leukemia 11.8% | RPMI-8226 leukemia 20.1% | OVCAR-8 ovarian 36.4% | OVCAR-5 ovarian 87.5% | OVCAR-4 ovarian 25.9% | SK-OV-3 ovarian 78.2% | IGROV1 ovarian 42.9% | HS 578T breast 80.2% | NCI/ADR-RES ovarian 12.4%

CCOC(=O)c1c[nH]c2cc(OCC3CC3)c(OCC3CC3)cc2c1=O
inactive: SK-MEL-2 melanoma 119% | SN12C renal 108% | UO-31 renal 86.5% | TK-10 renal 126% | ACHN renal 105% | CAKI-1 renal 104% | A498 renal 94.1% | CCRF-CEM leukemia 91.3% | MOLT-4 leukemia 109% | SR leukemia 104% | RPMI-8226 leukemia 103% | OVCAR-8 ovarian 99.5% | OVCAR-5 ovarian 102% | OVCAR-4 ovarian 118% | SK-OV-3 ovarian 110% | OVCAR-3 ovarian 109% | HS 578T breast 103% | NCI/ADR-RES ovarian 111%

O=C1NC(=O)C(Cc2ccc(OCc3ccc(-c4cc(F)c(F)c(F)c4)cc3)cc2)S1 (stereo not drawn)
inactive: SK-MEL-2 melanoma 94.4% | SN12C renal 80.1% | UO-31 renal 64.5% | TK-10 renal 100% | ACHN renal 83.9% | CAKI-1 renal 53.9% | A498 renal 95.5% | CCRF-CEM leukemia 80.4% | MOLT-4 leukemia 76.8% | SR leukemia 83.8% | RPMI-8226 leukemia 69% | OVCAR-8 ovarian 90.2% | OVCAR-5 ovarian 93.4% | SK-OV-3 ovarian 87.5% | IGROV1 ovarian 69.3% | OVCAR-3 ovarian 88.3% | HS 578T breast 83.5% | NCI/ADR-RES ovarian 82.1%

O=C(Nc1ccc(C(=O)/C=C/c2ccc(N3CCOCC3)cc2)cc1)Nc1ccc([N+](=O)[O-])cc1
active: A498 renal 5.47%
inactive: SK-MEL-2 melanoma 97.6% | SN12C renal 97% | UO-31 renal 83.5% | TK-10 renal 88.5% | ACHN renal 94.4% | CAKI-1 renal 82.6% | CCRF-CEM leukemia 84.4% | MOLT-4 leukemia 66.2% | SR leukemia 94.1% | RPMI-8226 leukemia 77% | OVCAR-8 ovarian 92.4% | OVCAR-5 ovarian 94.4% | SK-OV-3 ovarian 90.5% | IGROV1 ovarian 72.5% | OVCAR-3 ovarian 93.9% | HS 578T breast 111% | NCI/ADR-RES ovarian 98.5%

c1ccc2c(c1)CN(CCCN1CCOCC1)C2
inactive: SK-MEL-2 melanoma 105% | SN12C renal 96.6% | UO-31 renal 93.1% | TK-10 renal 95.4% | ACHN renal 100% | CAKI-1 renal 87.2% | CCRF-CEM leukemia 102% | MOLT-4 leukemia 103% | SR leukemia 97.8% | RPMI-8226 leukemia 95.5% | OVCAR-8 ovarian 102% | OVCAR-5 ovarian 99.1% | OVCAR-4 ovarian 102% | SK-OV-3 ovarian 102% | IGROV1 ovarian 101% | HS 578T breast 109% | NCI/ADR-RES ovarian 98.7%

CCCn1ccnc1C(O)c1ccc(OCc2ccccc2)c(OC)c1 (stereo not drawn)
inactive: SK-MEL-2 melanoma 91.3% | SN12C renal 92.3% | UO-31 renal 63.7% | TK-10 renal 77.8% | ACHN renal 93.6% | CAKI-1 renal 74.8% | A498 renal 102% | CCRF-CEM leukemia 94% | MOLT-4 leukemia 98.5% | SR leukemia 96.1% | RPMI-8226 leukemia 93.9% | OVCAR-8 ovarian 96.7% | OVCAR-5 ovarian 93.3% | OVCAR-4 ovarian 96.5% | SK-OV-3 ovarian 87.7% | IGROV1 ovarian 96.9% | OVCAR-3 ovarian 95.7% | HS 578T breast 109% | NCI/ADR-RES ovarian 91.3%

O=C(NCCCNC(=O)OCc1ccc2c(Br)cc(Br)c(O)c2n1)OCc1ccc2c(Br)cc(Br)c(O)c2n1
inactive: SK-OV-3 ovarian 20.2%
active: SK-MEL-2 melanoma -6.76% | SN12C renal -77.4% | UO-31 renal -100% | TK-10 renal -89% | ACHN renal -100% | CAKI-1 renal -92% | A498 renal -2.82% | CCRF-CEM leukemia 4.23% | MOLT-4 leukemia 0.977% | SR leukemia 5.95% | RPMI-8226 leukemia -27.3% | OVCAR-8 ovarian -14.6% | OVCAR-5 ovarian -63% | OVCAR-4 ovarian -77.6% | IGROV1 ovarian -87.7% | OVCAR-3 ovarian -69.3% | HS 578T breast -19.1% | NCI/ADR-RES ovarian -29%
